Screening results: PubChem, Pan Lab, Icahn School of Medicine at Mount Sinai
ROC1-CUL1 inh – human ROC1-CUL1 E3 ligase inhibition; actives 0.6% (n = 140,000); AID 1347404; in vitro K48 di-Ub FRET, acceptor:donor ratio, 45 min; inhibition, % at 10 µM; in the data active = inhibition above about 25%
Hits are given with their value; i = inactive. This excerpt belongs to a sample that is enriched for hits.

SMILES	ROC1-CUL1 inh
C#CCOc1ccc(/C=C/c2[nH]c(=O)[nH]c(=O)c2[N+](=O)[O-])cc1OC	i
COC(=O)c1scc([N+](=O)[O-])c1-c1c([N+](=O)[O-])csc1C(=O)OC	i
COc1cc(/C=C2\C(=O)NN(c3ccccc3)C2=O)cc(Cl)c1OCCCOc1ccc(Cl)cc1	i
CC(=O)N1CCCc2ccc(NC(=O)c3ccc(C(F)(F)F)cc3)cc21	i
COc1cc(CNCCSC)ccc1OCC(O)CN1CCCCCC1 (centres undefined)	i
O=C(CSCCO)Nc1ccc(Cl)c(Br)c1	i
Cc1ncc(CN2CCOC(Cc3cccc(C(F)(F)F)c3)C2)n1C (centres undefined)	i
O=C(CCN1CCCCO1)N1CCC(CCC(=O)N2CCc3ccccc3C2)CC1	i
CC(=O)c1c(=O)n(O)cc2ccccc12	91
COCCN1C(=O)/C(=C/c2ccc(-c3ccc(C(=O)O)c(Cl)c3)o2)SC1=Nc1ccccc1	i
O=C1OC2(CCCCC2)OC(=O)C1=Cc1cn(Cc2ccccc2Cl)c2ccccc12	i
O=c1/c(=C\c2cc(Cl)ccc2O)sc2n1C(c1ccccc1)C1=C(N=2)c2ccccc2CC1 (centres undefined)	i
CC(C)c1ccc(-c2nc3cc4nc5ccccc5[nH]c4cc3n2)cc1	i
O=c1c(SCc2ccccc2)c(SCc2ccccc2)cnn1-c1ccccc1	i
CC1=NN(c2ccccc2)C(=O)C1C(c1ccccc1C(=O)O)C1C(=O)N(c2ccccc2)N=C1C (centres undefined)	i
Cc1[nH][nH]c(=O)c1C(c1c(C)[nH][nH]c1=O)c1cn(Cc2ccccc2Cl)c2ccccc12	68
CC(C)(O)c1nc2ccccc2n1Cc1ccccc1	i
CCOc1ccccc1/C=C1\SC(=Nc2ccc(C(=O)OC)cc2)N(C)C1=O	i
COc1cc(/C=C2\C(=O)N(c3ccccc3Cl)N=C2C)cc(I)c1O	78
CCOc1cc(Br)c(Br)c(/C=C2\SC(=S)N(CC(=O)O)C2=O)c1O	28.4
COc1cccc(-c2noc3c2CN(C(C)CO)CC3)c1 (centres undefined)	i
CCOc1ccc(C(=O)Nc2ccc(S(=O)(=O)Nc3nc(C)cc(C)n3)cc2)cc1	i
Cc1ccc(Cn2nnc3c2C(=O)c2ccccc2C3=O)cc1	65
COC(=O)c1csc([N+](=O)[O-])c1SC(C)=O	76.9
COc1cc(/C=C2\SC(=Nc3cccc(Br)c3)NC2=O)ccc1OCC(=O)O	30
SMILES	ROC1-CUL1 inh
COc1ccccc1CN1CCCC(CO)(Cc2ccccc2C)C1 (centres undefined)	i
O=C1NC(=S)N(c2ccc(Br)cc2)C(=O)/C1=C/c1cccn1-c1ccccc1	i
O=C(NCCCn1cccn1)c1coc(CN2CCN(Cc3ccccc3)CC2)n1	i
O=C(O)c1cc(N2C(=O)/C(=C\c3ccc(-c4ccc(Br)cc4)o3)C=C2c2ccccc2)ccc1O	97
CCOc1ccc2nc3cc(NC(=O)c4ccco4)ccc3c(N)c2c1	97
Oc1ccc(NCc2ccccc2OCc2ccccc2)cc1	i
CCCNC(=O)C1CCN(S(=O)(=O)c2cc(F)ccc2OC)CC1	i
CCOC(=O)c1ccc(-c2ccc(/C=C3/C(=O)NN(c4ccc(C)cc4)C3=O)o2)cc1	i
O=C(Oc1ccc(S(=O)(=O)O)cc1C(=O)O)c1ccc(=O)oc1	i
CCN(C)c1ccc(C=C2C(=O)N(C)C(=O)N(C)C2=O)cc1	i
O=C1N(c2cccc(C(F)(F)F)c2)C2CS(=O)(=O)CC2N1c1ccc(Cl)c(Cl)c1 (centres undefined)	i
O=C(O)CCNc1nc(-c2ccccc2)nc2ccccc12	i
CCOc1ccccc1C(=O)NCC(c1ccc(N(C)C)cc1)N1CCc2ccccc21 (centres undefined)	i
CCOC(=O)n1[nH]c(=O)c2ccccc21	i
Cc1ccc(/C=C2\SC(=Nc3ccc(C)c(C)c3)NC2=O)o1	i
Cc1cc(Cl)cc(Cl)c1N=Cc1c2ccccc2cc2ccccc12	i
CC(c1ccccc1)N1C(=O)c2ccc(C(=O)Nc3ccc(Br)cc3C(=O)O)cc2C1=O (centres undefined)	39.4
Cc1cccc2oc3ccccc3c(=O)c12	i
CSc1ccc(NC(=O)N2CCC(Cn3cc(CO)nn3)CC2)cc1	i
c1ccc(CN2CCN(Cc3ccccc3)C2c2c[nH]c3ccccc23)cc1	i
O=c1/c(=C/c2ccc(N3CCOCC3)o2)sc2n1C(c1ccc(F)cc1)C1=C(N=2)c2ccccc2CC1 (centres undefined)	i
O=[N+]([O-])c1cc(-c2nc(-c3ccncc3)no2)ccc1NCc1ccccc1	i
O=c1/c(=C\c2ccc(O)cc2)sc2n1C(c1cccs1)C1=C(N=2)c2ccccc2CC1 (centres undefined)	i
COCCCn1c(CN(C)Cc2sccc2C)cnc1S(C)(=O)=O	i
CCSC1=N/C(=C\c2ccc(C(=O)O)cc2)C(=O)S1	i
COCCN1CC(C(=O)NCc2scnc2-c2ccccc2)CCC1=O (centres undefined)	i
CCCOc1ccccc1/C=C1/C(=O)NN(c2ccc(I)cc2)C1=O	i
CCCn1c(C)cn2c3c(=O)n(CCC(C)C)c(=O)n(C)c3nc12	i
